PubChem BioAssay (EPA / NIEHS)
“And” between values parts separate entries of the source, which are not always exact repeats. Equal entries are not always repeated. The source holds several records for some structures; these can differ, active in one and inactive in another. The source made the active and inactive calls. How the source made its calls, unless noted: active means hit-call score of the fitted dose curve at least 0.9, where 1 is the maximum; inactive means score below 0.9. Peptide text beside a SMILES is read from it.

Test system: not listed separately
Test: CCTE_Shafer_MEA_dev_network_spike_number: CCTE's Neural Network Formation Assay for Number of Network Spikes, Shafer Lab (AID 2284048);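 further: synchronized bursts across electrodes counted on days 5 7 9 12 and integrated as AUC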;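 on AC50: fit as a loss of signal meaning fewer network spikes than DMSO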
Method: CCTE_Shafer_MEA_dev assay is conducted using Axion Biosystems 48 well microelectrode array (MEA) plates and Maestro recording system. Each well of the MEA plate contains a grid of 16 microelectrodes embedded in the culture surface. Electrically active cells, such as neurons, can be cultured over the electrodes, and electrical activity in these cells can be recorded extracellularly. The spontaneous firing of neurons is captured from each electrode on a microsecond timescale providing both temporally and spatially precise data. […] The CCTE_Shafer_MEA_dev assay uses primary cultures of rat cortical neurons. Recordings are made on days post-plating 5, 7, 9 and 12. As these cultures mature over time, neural networks develop functional activity and form cohesive networks in which electrical activity can be highly coordinated. CCTE_Shafer_MEA_dev_network_spike_number is 1 of 19 assay components of the CCTE_Shafer_MEA_dev assay. It measures the number of network spikes (temporally-clustered groups of action potential firing across multiple electrodes) during a recording in a microelectrode array (MEA) using Axion Biosystems Maestro 768 channel amplifier with the AxIS adaptive spike detector. To collapse across multiple recordings made on days post-plating 5, 7, 9 and 12, the trapezoidal area-under-the-curve of the component is calculated.Data from the assay component CCTE_Shafer_MEA_dev_network_spike_number was analyzed into 1 assay endpoint. This assay endpoint, CCTE_Shafer_MEA_dev_network_spike_number, was analyzed in the negative analysis fitting direction relative to DMSO as the negative control and baseline of activity. Using a type of functional reporter, gain or loss-of-signal activity can be used to understand electrical activity.
On the day prior to culture, each well was coated thoroughly with 150 uL of 0.05% polyethyleneimine (PEI, Sigma Cat P3143) in 50 mM HEPES (Sigma Cat H7523) at a pH of 8. The plate was incubated at 37C for one hour. PEI was rinsed out with 500 uL of sterile water three times. Plates were stored at 4C until the day of culture. This culture was plated at a seeding density of 1.5 x 10^5 cells/well on a 48-well MEA plate, prepared as described above. Cells were administered via a 25 uL media/laminin ([…]; Sigma Cat L2020-1MG) drop directly onto the microelectrode array, as adding the cells with the laminin results in better attachment than pre-coating with laminin. After 2 hours, an additional 475 uL of cortical media was added and the cells returned to the incubator. Exposure starts at day 0 of plating and is continued over twelve days of network development until the experiment is terminated. Cells are fed with fresh medium on DIV 5 and 9, following the recordings on those days. The entire volume of media in the well is exchanged and any vehicle or compound treatment is renewed. Complete details are found in OP-NHEERL/ISTD/SBB/TJS/2015-03-r0 (available on request, email shafer.tim@epa.gov). Measurement of the electrical activity is non-invasive, and recordings can be made from the same plate over multiple different days of the culture. In cortical neurons, this allows for the measurement of extracellular action potentials over the period during which networks form in the MEA plate.

Row | Compound | outcome | AC50
1 | CCCCNS(=O)(=O)c1ccccc1 | inactive | 
2 | COC(=O)[C@H](Cc1ccccc1)NC(=O)[C@@H](N)CC(=O)O (H-Asp-Phe-OMe) | inactive | 
3 | Cc1c(C(=O)c2c[nH]n(C)c2=O)ccc(S(C)(=O)=O)c1C1=NOCC1 | inactive | 
4 | C[N+](C)(C)CCCNS(=O)(=O)C(F)(F)C(F)(F)C(F)(F)C(F)(F)C(F)(F)C(F)(F)C(F)(F)C(F)(F)F | inactive | 1.43 µM (active)
5 | Cc1noc(NS(=O)(=O)c2ccc(N)cc2)c1C | inactive | 

Test system: not listed separately
Test: CCTE_Shafer_MEA_dev_network_spike_peak: CCTE's Neural Network Formation Assay for Mean Number of Electrodes in Network Spike, Shafer Lab (AID 2284049);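 on AC50: fitted for loss of signal meaning fewer electrodes in network spikes than DMSO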
Summary of the method: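 Continuous 12-day exposure of rat cortical cultures, starting at plating, on MEA plates. Endpoint: electrodes participating in network-spike peaks, AUC across DIV 5–12, DMSO as negative control.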

Row | Compound | AC50 | outcome
6 | CCCCNS(=O)(=O)c1ccccc1 | 78.5 µM (active) | 
7 | COC(=O)[C@H](Cc1ccccc1)NC(=O)[C@@H](N)CC(=O)O (H-Asp-Phe-OMe) |  | inactive
8 | Cc1c(C(=O)c2c[nH]n(C)c2=O)ccc(S(C)(=O)=O)c1C1=NOCC1 |  | inactive
9 | C[N+](C)(C)CCCNS(=O)(=O)C(F)(F)C(F)(F)C(F)(F)C(F)(F)C(F)(F)C(F)(F)C(F)(F)C(F)(F)F | 1.11 µM (active) and 1.4 µM (active) | 
10 | Cc1noc(NS(=O)(=O)c2ccc(N)cc2)c1C |  | inactive

Test system: DIO2 (gene 1734)
Test: CCTE_GLTED_hDIO2: CCTE's human Deiodinase 2 (DIO2) Inhibition Assay, Great Lakes Toxicology and Ecology Division (GLTED) Lab (AID 2284050; active means hit-call score of the fitted dose curve at least 0.9, where 1 is the maximum)
Summary of the method: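 In this cell-free test, chemicals are exposed to human deiodinase type 2 for 3 hours. Released iodide is determined spectrophotometrically via the Sandell-Kolthoff method, and signal loss relative to DMSO is fitted.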

Row | Compound | AC50
11 | O=c1c(O)c(-c2ccc(O)cc2O)oc2cc(O)cc(O)c12 | 55.4 µM (active)
12 | CCCCCCCOC(=O)c1ccc(O)cc1 | 106 µM (active)
13 | CCCCC/C=C\C/C=C\CCCCCCCC(=O)O | 36.8 µM (active)
14 | C/C=C/C=C/CCCCCCCO | 19.9 µM (active)
15 | O=C(O)c1cc(O)c2ccccc2c1O | 51 µM (active)
16 | CCCCCCCCCCCCCCCCCCOS(=O)(=O)O | 40.6 µM (active)
17 | CCCCCCCCCCCCc1ccc(O)cc1 | 69.7 µM (active)

Test system: not listed separately
Test: CCTE_Shafer_MEA_dev_spike_duration_mean: CCTE's Neural Network Formation Assay for Mean Spike Duration, Shafer Lab (AID 2284051);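 further: mean network spike duration pooled as area under curve over DIV 5 to 12 recordings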;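 on AC50: potency for a decrease in mean network spike duration versus DMSO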
Summary of the method: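 Rat cortical primary cultures, 48-well MEA (16 electrodes/well); compound from plating, renewed DIV 5, 9. Network spike duration (AxIS adaptive detector) recorded DIV 5/7/9/12, combined as trapezoidal AUC; loss direction vs DMSO.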

Row | Compound | AC50 | outcome
18 | CCCCNS(=O)(=O)c1ccccc1 | 50.5 µM (active) | 
19 | COC(=O)[C@H](Cc1ccccc1)NC(=O)[C@@H](N)CC(=O)O (H-Asp-Phe-OMe) |  | inactive
20 | Cc1c(C(=O)c2c[nH]n(C)c2=O)ccc(S(C)(=O)=O)c1C1=NOCC1 |  | inactive
21 | C[N+](C)(C)CCCNS(=O)(=O)C(F)(F)C(F)(F)C(F)(F)C(F)(F)C(F)(F)C(F)(F)C(F)(F)C(F)(F)F | 2.58 µM (active) | inactive
22 | Cc1noc(NS(=O)(=O)c2ccc(N)cc2)c1C |  | inactive

Test system: not listed separately
Test: CCTE_Shafer_MEA_dev_network_spike_duration_std: CCTE's Neural Network Formation Assay for Standard Deviation of Network Spike Duration, Shafer Lab (AID 2284052);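 further: hits are decreases in network spike duration SD versus DMSO vehicle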
Summary of the method: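 Rat cortical cultures, 1.5 x 10^5 cells/well, exposed continuously from plating to DIV 12 with media/compound renewal at DIV 5, 9. Spontaneous activity recorded DIV 5/7/9/12, AxIS adaptive spike detector; AUC across days; negative direction vs DMSO.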

Row | Compound | outcome
23 | CCCCNS(=O)(=O)c1ccccc1 | inactive
24 | COC(=O)[C@H](Cc1ccccc1)NC(=O)[C@@H](N)CC(=O)O (H-Asp-Phe-OMe) | inactive
25 | Cc1c(C(=O)c2c[nH]n(C)c2=O)ccc(S(C)(=O)=O)c1C1=NOCC1 | inactive
26 | C[N+](C)(C)CCCNS(=O)(=O)C(F)(F)C(F)(F)C(F)(F)C(F)(F)C(F)(F)C(F)(F)C(F)(F)C(F)(F)F | inactive
